About 83,000 compounds went through this panel and 20% of them were active in at least one assay; those are over-represented in the sample as a whole.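 Plates (96-well) were seeded with cells, treated with compound at one concentration, and incubated for 48 hours before percent growth was determined.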 Calls of active or inactive are those of the source. How the source made its calls: active means growth percent below 10; inactive means the rest.
Legend:
Test in all cases: NCI-60 one-dose screen, 48 h (100 = growth as untreated, 0 = no growth, -100 = all killed)
Details in all cases: 10 µM unless noted
HCT-15 colon = system: HCT-15 colon
HT29 colon = system: HT29 colon
SNB-19 CNS = system: SNB-19 CNS
U251 CNS = system: U251 CNS
PC-3 prostate = system: PC-3 prostate
SK-MEL-5 melanoma = system: SK-MEL-5 melanoma
UACC-62 melanoma = system: UACC-62 melanoma
LOX IMVI melanoma = system: LOX IMVI melanoma
SK-MEL-28 melanoma = system: SK-MEL-28 melanoma
SNB-75 CNS = system: SNB-75 CNS

Measured: growth

COc1ccc(/C=N\Nc2nc(SCCC(C)C)nc(-c3ccc(OC)cc3)c2C#N)cc1
active: U251 CNS 7.04%
inactive: HCT-15 colon 74.6% | HT29 colon 55% | SNB-19 CNS 69.5% | PC-3 prostate 72.3% | SK-MEL-5 melanoma 94.3% | UACC-62 melanoma 79.1% | LOX IMVI melanoma 66% | SK-MEL-28 melanoma 104%

NS(=O)(=O)c1ccccc1NC(=O)Nc1nc2ccccc2s1
inactive: HCT-15 colon 100% | HT29 colon 98.2% | SNB-19 CNS 98% | U251 CNS 99.1% | PC-3 prostate 97.8% | SK-MEL-5 melanoma 99.8% | UACC-62 melanoma 101% | LOX IMVI melanoma 91.8% | SK-MEL-28 melanoma 103%

CC(C)(C)[Si](C)(C)OC1[C@@H](CNC(=O)NC(=O)NC(N)=O)O[C@@H](n2cnc3c(NC(=O)Nc4ccccc4)ncnc32)[C@H]1O[Si](C)(C)C(C)(C)C (some centres undefined)
inactive: HCT-15 colon 94.8% | HT29 colon 10.5% | SNB-19 CNS 98.3% | U251 CNS 69.1% | PC-3 prostate 41.5% | SK-MEL-5 melanoma 91.8% | UACC-62 melanoma 87.8% | LOX IMVI melanoma 56% | SK-MEL-28 melanoma 63.5%

CCOC(=O)c1c(C(=O)c2cn(C)c3ccc(Br)cc23)c(-c2cn(C)c3ccc(Br)cc23)n(NC(=O)OC(C)(C)C)c1C
inactive: HCT-15 colon 89% [100 µM] | HT29 colon 90.5% [100 µM] | SNB-19 CNS 50.8% [100 µM] | U251 CNS 60.7% [100 µM] | PC-3 prostate 61.8% [100 µM] | SK-MEL-5 melanoma 90.6% [100 µM] | UACC-62 melanoma 65.7% [100 µM] | LOX IMVI melanoma 78% [100 µM] | SK-MEL-28 melanoma 107% [100 µM]

COc1ccc(C(=O)/C=C/c2c(C(F)(F)F)nc3ccccn23)cc1OC
inactive: SNB-19 CNS 16.5% | PC-3 prostate 30.6% | SK-MEL-28 melanoma 28.2%
active: HCT-15 colon -13.6% | HT29 colon 6.89% | U251 CNS 7.17% | SK-MEL-5 melanoma 4.43% | UACC-62 melanoma 5.04% | LOX IMVI melanoma -53.1%

COc1ccc(Nc2nc(-c3cc(O)c(C)c(C)c3O)cs2)cc1
inactive: HCT-15 colon 50.4% | HT29 colon 105% | SNB-19 CNS 102% | U251 CNS 70.2% | PC-3 prostate 43.9% | SK-MEL-5 melanoma 82.3% | LOX IMVI melanoma 61.5% | SK-MEL-28 melanoma 99.5%

COC1=CC(c2ccc[nH]2)=N/C1=C\c1[nH]c(C)c(CC(=O)OCc2ccccc2)c1CCC(=O)OCc1ccccc1
inactive: SNB-19 CNS 25.5%
active: HCT-15 colon -56.7% | HT29 colon 0.828% | U251 CNS -71.4% | PC-3 prostate -40.3% | SK-MEL-5 melanoma -93.8% | UACC-62 melanoma -69.7% | LOX IMVI melanoma -80.7% | SK-MEL-28 melanoma -52.4%

O=C1NC(=C(Cl)Cl)/C(=N\S(=O)(=O)NCc2ccccc2)N1
inactive: HCT-15 colon 105% | HT29 colon 108% | SNB-19 CNS 91.2% | U251 CNS 91% | PC-3 prostate 95.6% | SK-MEL-5 melanoma 96.6% | UACC-62 melanoma 85.5% | LOX IMVI melanoma 93.8% | SK-MEL-28 melanoma 103%

CCCCCCCCCCCCCCCCOCCCOP(=O)(O)C1CCCN(O)C1=O (centres undefined)
active: HCT-15 colon 7.93% | SK-MEL-5 melanoma -65.8% | UACC-62 melanoma -13% | LOX IMVI melanoma 0.67%
inactive: HT29 colon 23.1% | SNB-19 CNS 22% | U251 CNS 18.7% | PC-3 prostate 13.5% | SK-MEL-28 melanoma 38.3%

O=C(NCCNc1nccc(Nc2ccc(S(=O)(=O)Nc3ccccn3)cc2)n1)c1cccc([N+](=O)[O-])c1
inactive: HCT-15 colon 105% | HT29 colon 90.6% | SNB-19 CNS 112% | U251 CNS 97.6% | PC-3 prostate 94.2% | SK-MEL-5 melanoma 103% | LOX IMVI melanoma 101% | SK-MEL-28 melanoma 107%

Cc1ccc(NC(=O)Cn2cc(CN3CCN(c4ccnc5cc(Cl)ccc45)CC3)nn2)cc1
inactive: HCT-15 colon 84.7% | HT29 colon 105% | SNB-19 CNS 89.2% | U251 CNS 89.4% | PC-3 prostate 63.1% | SK-MEL-5 melanoma 77.7% | UACC-62 melanoma 77.7% | LOX IMVI melanoma 82.4% | SK-MEL-28 melanoma 104%

COC(=O)CC[C@H](C)[C@H]1CC[C@H]2[C@@H]3CC[C@@H]4CC5(CC[C@]4(C)[C@H]3CC(=O)[C@]12C)Nc1ccccc1NC5=NC(C)(C)C (some centres undefined)
inactive: HCT-15 colon 51.4% | HT29 colon 69.8% | SNB-75 CNS 71.1% | SNB-19 CNS 81.5% | U251 CNS 48.3% | PC-3 prostate 56.5% | LOX IMVI melanoma 47.4% | SK-MEL-28 melanoma 89.2%

CCOCCNC1=C(Cl)C(=O)c2ccccc2C1=O
inactive: HCT-15 colon 95% | HT29 colon 107% | SNB-19 CNS 111% | U251 CNS 100% | PC-3 prostate 92.6% | SK-MEL-5 melanoma 67.2% | UACC-62 melanoma 101% | LOX IMVI melanoma 70.6% | SK-MEL-28 melanoma 117%

O=C(COc1ccc(-c2nc3cc(Cl)c(Cl)cc3[nH]2)cc1)N=Nc1c(O)[nH]c2ccc(Cl)cc12
inactive: HCT-15 colon 80.3% | HT29 colon 33.4% | SNB-19 CNS 56.7% | U251 CNS 34.2% | PC-3 prostate 61.2% | SK-MEL-5 melanoma 85.6% | UACC-62 melanoma 91.6% | LOX IMVI melanoma 60.8% | SK-MEL-28 melanoma 73.7%

COc1cc(NS(=O)(=O)c2ccc(-c3cnc(C4CC4)o3)cc2)ccc1F
inactive: HCT-15 colon 20.9% | SNB-19 CNS 25.6% | U251 CNS 22.1% | PC-3 prostate 33.9% | SK-MEL-5 melanoma 15.5% | UACC-62 melanoma 31.6% | LOX IMVI melanoma 35% | SK-MEL-28 melanoma 65.2%
active: HT29 colon 2.64%

CCOC(=O)[C@@H]1CSC(CC)=C(C(=O)O)N1
inactive: HCT-15 colon 104% | HT29 colon 111% | SNB-19 CNS 100% | U251 CNS 94.6% | SK-MEL-5 melanoma 103% | LOX IMVI melanoma 104%
active: PC-3 prostate -9.62%

O=[N+]([O-])c1cccc(-c2nc3cc4nc5ccccc5[nH]c4cc3n2)c1
inactive: HCT-15 colon 99.5% | HT29 colon 100% | SNB-19 CNS 102% | U251 CNS 98.2% | PC-3 prostate 93.2% | SK-MEL-5 melanoma 96.4% | UACC-62 melanoma 97.5% | LOX IMVI melanoma 99.8% | SK-MEL-28 melanoma 113%

Cc1cc(C(=O)Nc2ncc(Cc3cccc(C(F)(F)F)c3)s2)c2ccccc2n1
inactive: HCT-15 colon 17.3% | SNB-19 CNS 44.7% | U251 CNS 18.5% | PC-3 prostate 26.7% | LOX IMVI melanoma 12.6% | SK-MEL-28 melanoma 40.4%
active: HT29 colon 8.85% | SK-MEL-5 melanoma 0.694% | UACC-62 melanoma 9.95%

COc1ccc(Nc2ncc(Br)c(NCCCNC(=O)C3CCCC3)n2)cc1
inactive: HCT-15 colon 37.1% | HT29 colon 47.5% | SNB-19 CNS 35.2% | U251 CNS 27.2% | PC-3 prostate 44% | SK-MEL-5 melanoma 67.5% | UACC-62 melanoma 46.2% | LOX IMVI melanoma 11% | SK-MEL-28 melanoma 57.2%

Nc1c(C(=O)Nc2ccncc2)sc2nc3c(cc12)C(O)CCC3 (centres undefined)
inactive: HT29 colon 85.4% | SNB-75 CNS 105% | SNB-19 CNS 95.4% | U251 CNS 91.6% | PC-3 prostate 94.6% | SK-MEL-5 melanoma 92.4% | UACC-62 melanoma 80% | LOX IMVI melanoma 105% | SK-MEL-28 melanoma 85.5%

O=C1C(=O)N(Cc2ccc(-c3ccccc3)cc2)c2ccc(OC(F)(F)F)cc21
inactive: SNB-75 CNS 39.3% | SNB-19 CNS 43.2% | U251 CNS 20.9% | PC-3 prostate 17.4% | SK-MEL-5 melanoma 92.2% | UACC-62 melanoma 62.3% | LOX IMVI melanoma 20.1% | SK-MEL-28 melanoma 82.7%
active: HT29 colon 9.07%

COc1cc(-c2nc3sccn3c2-c2ccnc(NCCNS(=O)(=O)c3ccccc3)n2)ccc1F
inactive: HT29 colon 24.6% | SNB-75 CNS 59.4% | SNB-19 CNS 67.6% | U251 CNS 61% | PC-3 prostate 30.9% | SK-MEL-5 melanoma 19% | LOX IMVI melanoma 41.4% | SK-MEL-28 melanoma 63.7%

CSc1nc(N)c(NS(=O)(=O)c2ccc(C(C)=O)cc2)c(=O)[nH]1
inactive: HT29 colon 103% | SNB-75 CNS 87.6% | SNB-19 CNS 107% | U251 CNS 112% | PC-3 prostate 102% | SK-MEL-5 melanoma 97.5% | UACC-62 melanoma 98.3% | LOX IMVI melanoma 101% | SK-MEL-28 melanoma 104%

COC(=O)c1c(C)c2n(c1C)C(=O)C(c1ccccc1)=C2
inactive: HT29 colon 87.1% | SNB-75 CNS 53.2% | SNB-19 CNS 85.7% | U251 CNS 93.2% | PC-3 prostate 84.4% | SK-MEL-5 melanoma 84.2% | UACC-62 melanoma 58.7% | LOX IMVI melanoma 73.8% | SK-MEL-28 melanoma 91.2%

CC1CN(S(=O)(=O)c2oc(-c3ccc(Cl)cc3)nc2C#N)CC(C)O1 (centres undefined)
active: LOX IMVI melanoma 8.2%
inactive: HT29 colon 58.5% | SNB-75 CNS 91.1% | SNB-19 CNS 97.5% | U251 CNS 89.6% | PC-3 prostate 90.2% | SK-MEL-5 melanoma 92.7% | UACC-62 melanoma 96.7% | SK-MEL-28 melanoma 97.9%

CC(=O)Oc1ccc(C)cc1C
inactive: HT29 colon 105% | SNB-75 CNS 70.3% | SNB-19 CNS 103% | U251 CNS 103% | PC-3 prostate 97% | SK-MEL-5 melanoma 108% | UACC-62 melanoma 105% | LOX IMVI melanoma 97.1% | SK-MEL-28 melanoma 107%

COC(=O)c1nc(-c2ccccc2)oc1S(=O)(=O)Cc1ccccc1
inactive: HT29 colon 49.4% | SNB-75 CNS 84.8% | SNB-19 CNS 96.2% | U251 CNS 94.2% | PC-3 prostate 91.6% | SK-MEL-5 melanoma 93.4% | UACC-62 melanoma 91.1% | LOX IMVI melanoma 61.1% | SK-MEL-28 melanoma 95.5%

CCOC(=O)n1cc(-c2nonc2-c2cn(C(=O)OCC)c3ccc(Br)cc23)c2ccccc21
inactive: HT29 colon 76.1% | SNB-75 CNS 73.1% | SNB-19 CNS 93.5% | U251 CNS 89.8% | PC-3 prostate 69% | SK-MEL-5 melanoma 82.3% | LOX IMVI melanoma 74.6% | SK-MEL-28 melanoma 100%

Clc1ccc2c(c1)C(c1c[nH]c3ccccc13)(c1c[nH]c3ccccc13)CCO2
inactive: SNB-75 CNS 68.4% | SNB-19 CNS 97.4% | U251 CNS 46.8% | PC-3 prostate 35.3% | SK-MEL-5 melanoma 83.8% | UACC-62 melanoma 57% | LOX IMVI melanoma 79.4% | SK-MEL-28 melanoma 95.3%
active: HT29 colon -46.2%
